Bioassay records from PubChem.
RORgamma inh: inhibitors of mouse ROR gamma transcriptional activity. P51450. Drosophila S2 Gal4-RORgamma UAS-luciferase reporter, 20 h. Potency, µM (top dose mostly 53.6 µM), inactives show at the highest dose activity change, negative = inhibition, hits mostly inhibitors. hit rate 5.4% among 310,000. AID 2551; note: nearly all actives have a fitted effect of over 60% in size
Target sequence (P51450 whole entry, looked up, the tested form may be a part): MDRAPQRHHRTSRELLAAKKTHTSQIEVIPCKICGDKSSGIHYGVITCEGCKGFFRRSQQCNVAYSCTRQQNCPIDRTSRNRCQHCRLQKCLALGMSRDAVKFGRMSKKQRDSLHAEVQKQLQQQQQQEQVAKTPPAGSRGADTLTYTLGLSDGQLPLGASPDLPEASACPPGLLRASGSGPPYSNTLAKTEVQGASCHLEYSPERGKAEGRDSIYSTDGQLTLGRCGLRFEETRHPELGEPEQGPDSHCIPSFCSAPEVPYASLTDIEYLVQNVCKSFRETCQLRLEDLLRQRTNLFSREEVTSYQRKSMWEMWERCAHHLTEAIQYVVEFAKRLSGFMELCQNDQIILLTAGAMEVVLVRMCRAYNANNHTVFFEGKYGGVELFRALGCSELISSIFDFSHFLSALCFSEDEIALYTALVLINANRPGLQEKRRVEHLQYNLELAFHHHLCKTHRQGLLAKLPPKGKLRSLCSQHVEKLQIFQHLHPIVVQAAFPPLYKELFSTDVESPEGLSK
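In this cell-based reporter format, copper sulfate (700 uM final) drives Gal4–ROR gamma fusion expression from a metallothionein promoter in Drosophila Schneider cells; compounds preincubated 1 hr, reporter read after 20 hr at ambient temperature.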
VP16 counter: inhibits Gal4-VP16 luciferase reporter, ROR gamma counter-screen; hit rate 3.5% among 310,000; Potency, µM (top dose mostly 53.6 µM), without a hit: at the highest dose activity, negative = inhibition, most hits filed as inhibitors; Drosophila S2 Gal4-VP16 UAS-luciferase, luminescence, 20 h;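 note: Gal4-VP16 expression switched on by copper sulfate through the metallothionein promoter; nearly all actives have a fitted effect of over 50% in size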
DT40 TDP1 CPT: growth inhibition of DT40 Tdp1-/-;hTDP1 cells with camptothecin (screen for TDP1 inhibitors). chicken DT40 Tdp1-/-;hTDP1 cells + 20 nM CPT, ATP luminescence, 48 h. Potency, µM (doses to about 46.2 µM), for the others: at the highest dose activity change, negative = growth inhibition, usual class: inhibitors. hit rate 12% among 420,000. AID 686979; note: nearly all actives have a fitted effect of over 55% in size
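Cell growth measured by CellTiter-Glo luminescence after a minimum 48 h, 37 C compound exposure with 20 nM CPT in Tdp1-knockout DT40 cells stably expressing hTDP1, seeded 400/well; qHTS titration format.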
TDP1 block: inhibitors of human tyrosyl-DNA phosphodiesterase TDP1; Q9NUW8; recombinant TDP1, AlphaScreen DNA substrate cleavage; Potency, µM (titrated, usually from 130 µM), without a hit: at the highest dose activity change, negative = inhibition, hits mostly inhibitors; hit rate 0.28% among 350,000; AID 485290; note: nearly all actives have a fitted effect of over 40% in size
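AlphaScreen read-out: signal falls as enzyme removes the 3' tyrosine-FITC from a 5'-biotinylated DNA oligo (15 nM, 5 min, RT). Enzyme was E. coli-made recombinant Tdp1 at 1 nM, exposed to compound for 15 min beforehand; beads 10 ug/ml, 10 min.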
DT40 TDP1 no CPT: qHTS for Inhibitors of human tyrosyl-DNA phosphodiesterase 1 (TDP1): qHTS in cells in absence of CPT; hit rate 15% among 420,000; AID 686978, 2013; DT40 Tdp1-/- hTDP1 cells, no CPT, ATP luminescence, 48 h; Potency, µM (top dose mostly 46.2 µM), for inactives: top-dose activity change, negative = growth inhibition, actives largely listed as inhibitors; note: nearly all actives have a fitted effect of over 55% in size
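Stably hTDP1-transfected Tdp1-null chicken DT40 cells were treated with library compounds minus camptothecin and grown for at least 48 hr at 37 °C, after which cellular ATP was quantified by luminescence.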
* marks the source's active call; other numbers are inactive results; ? = inconclusive; nt = no result shown; [ ] = another dose, or the depositor's remark. In the library only some 19% were active in any assay of this set; here they are far more common. Calls come from the whole dose curve; as a rule, active = well fitted curve in the direction sought with a large enough effect; inconclusive = small, poorly fitted or top-dose-only effect, or another doubt; inactive = no such curve, though single readings can be large; an effect the other way counts as inactive or inconclusive. % is set by controls: 0 for no effect and ±100 for the full control effect; potency is the fitted concentration of half-maximal effect.

SMILES | RORgamma inh | VP16 counter | DT40 TDP1 CPT | TDP1 block | DT40 TDP1 no CPT
CC(=O)Nn1cnc2c(c1=O)C1(CCCC1)Cc1ccccc1-2 | 28.7% | -18.0% | -1.2% | -3.2% | 0.3%
CC(C)CCNC(=O)C1CCN(C(=O)c2cc3sccc3n2Cc2ccc(Cl)cc2)CC1 | nt | nt | 18.4µM* | 3.9% | 9.2µM*
O=S(=O)(c1ccccc1)c1nc(-c2ccc(F)cc2)oc1N1CCCCCC1 | nt | nt | 18.4µM* | 1.1% | 14.6µM*
O=C(NNc1ccccc1[N+](=O)[O-])Nc1ccc(Cl)c(Cl)c1 | ? | 1.7% | ? | 8.9% | ?
Oc1c(CN2CCOCC2)cc(COCc2ccccc2)c2cccnc12 | 0.794µM* | 0.0891µM* | 4.61µM* | 6.9% | 4.11µM*
C/C(CC(=O)Nc1ccc(N(C)C)cc1)=N\NC(=O)c1ccccc1O | 23.4%[1.91 µM] | ? | -17.3% | nt | -1.7%
C=CC[C@@H](CC(=O)NCCO)C(=O)NC[C@H](OC(=O)[C@@H](CC=C)Cc1ccc(F)cc1)c1ccccc1 | nt | nt | 14.6µM* | 0.5% | 11.6µM*
O=C(Nc1ccccc1Cl)C1CCN(Cc2cnn(-c3ccccc3)c2-n2cccc2)CC1 | 18.6% | ? | 16.4µM* | 1.5% | 23.1µM*
O=C(CNC(=O)c1ccc([N+](=O)[O-])cc1)c1ccccc1 | -42.7% | -11.0% | 0.9% | 1.1% | 1.2%
CC(C)NC(=S)NC(=O)c1ccc(Cl)cc1Cl | 8.91µM* | 10µM* | ? | 0.0% | ?
CCCC1=Nc2cc(C(=O)NCCc3ccccc3)ccc2Sc2ccc(C)cc21 | nt | nt | 4.61µM* | 0.0% | 6.51µM*
CC(C)CCn1c(S(=O)(=O)O)nc2ccccc21 | -6.1% | -7.8% | 9.9% | 6.2% | -3.3%
Cc1ccccc1-n1c(=O)n(Cc2ccccc2)c(=O)c2[nH]cnc21 | 0.282µM* | 12.6% | 0.3% | 0.0% | -4.7%
CCOc1ccc(CN2CCN(Cc3ccsc3)C(CCO)C2)cc1CO (stereo not given) | 36.3% | 1.7% | 0.6% | 0.0% | -15.0%
Cc1noc(/C=C/c2ccco2)c1S(=O)(=O)N1CCC(C(=O)N2c3ccccc3CC2C)CC1 (stereo not given) | 23.2% | 3.0% | 14.6µM* | 5.7% | 18.4µM*
CCCCC(=O)OC1CCC2C3CCc4cc(O)ccc4C3CCC12C (stereo not given) | nt | nt | ? | nt | 18.4µM*
CCc1nc2ccc(C(=O)Nc3cc(-c4ccccc4)ccc3OC)cn2c1N(C)Cc1ccc(Cl)cc1 | nt | nt | 18.4µM* | nt | 20.6µM*
COc1c(C)cc(C(=O)C2CCCN(Cc3ccc(Oc4ncccn4)cc3)C2)cc1C (stereo not given) | 17.2% | 4.0% | ? | -5.4% | 14.6µM*
Cc1ccc(-n2c(-c3ccccc3)n[nH]c2=S)c(C)c1 | 5.01µM* | 4.47µM* | ? | nt | 2.7%
OCc1cc(CO)c(O)c(CCc2ccccc2)n1 | 12.7% | 2.7% | 2.5% | 3.6% | -12.8%
Cc1cccc(N2CCN(CCCNc3ncnc4onc(-c5ccc(F)cc5)c34)CC2C)c1 (stereo not given) | nt | nt | ? | 6.3% | 20.6µM*
COc1ccc(CCNC(=O)c2cc3c(=O)n4cccc(C)c4nc3n2C)cc1 | nt | nt | 2.3% | -1.3% | ?
N#CCCn1cc(/C=C2\NC(=S)N(c3ccccc3)C2=O)c(-c2ccc(-c3ccccc3)cc2)n1 | -18.9% | -6.9% | 6.51µM* | 0.0% | 8.2µM*
Cc1cccc(/N=C2/NC(=O)C(Cc3ccccc3)S2)n1 (stereo not given) | -22.7% | -16.9% | ? | 0.0% | -17.7%
COc1cc(C)ccc1OCCOCCOc1c(C)cc(C)cc1Br | 8.0% | -7.8% | ? | -11.2% | ?
SMILES | RORgamma inh | VP16 counter | DT40 TDP1 CPT | TDP1 block | DT40 TDP1 no CPT
O=C(O)c1ccccc1C(=O)Nc1ccc(Nc2ccc([N+](=O)[O-])cc2[N+](=O)[O-])cc1 | 28.9% | -11.0% | -3.0% | nt | -17.3%
Cc1ccccc1CNC(=O)C(=O)NCCC1CCCCN1S(=O)(=O)c1ccccc1 (stereo not given) | nt | nt | 16.4µM* | -2.5% | 18.4µM*
COc1ccc(CCNC(=O)CCCn2c(=O)c3cccn3c3ccccc32)cc1OC | nt | nt | 16.4µM* | 5.2% | 13µM*
CCOC(=O)c1cc2c(=O)n3ccccc3nc2n(CC2CCCO2)c1=NC(=O)c1ccccc1OCC (stereo not given) | nt | nt | 16.4µM* | 5.9% | 14.6µM*
CCOC(=O)c1c(SCC(=O)Nc2nc(C)cs2)nc(=O)[nH]c1C | -1.5% | 1.2% | -11.0% | 2.2% | 4.9%
O=c1c2ccccc2nnn1COc1cccc(Cl)c1 | ? | 0.0% | -29.4% | -10.3% | 18.4µM*
COc1ccc(-c2cn3cc(Cl)ccc3n2)cc1OC | 19.3% | -3.4% | -26.8% | -4.2% | ?
CCN(CC)c1ccc(NC(=O)c2cc(OC)cc(OC)c2)c(C)c1 | 10.3% | 3.1% | 1.3µM* | 6.6% | 1.3µM*
COc1ccc(C(=O)N2CCC[C@@]3(CCN(C(=O)Nc4cccc(C#N)c4)C3)C2)cc1 | -23.8% | -1.4% | -2.6% | nt | -2.4%
COc1ccc(CCNC(=O)c2ccc(CNS(=O)(=O)c3cccc(Cl)c3)cc2)cc1OC | 26.7% | -2.9% | ? | 6.5% | 23.1µM*
CCn1nc(C)cc1C(=O)OCC(=O)c1ccc(Cl)cc1 | 6.8% | 8.9% | -15.0% | 0.3% | -18.0%
O=C1NC(c2ccccc2)=N/C1=C/c1ccco1 | -22.8% | 1.6% | -1.8% | -1.9% | 2.1%
CC(=O)N(c1ccccc1C)S(=O)(=O)c1ccc(Cl)cc1 | -18.1% | -9.2% | ? | -7.7% | -14.8%
O=c1[nH]c2ccccc2nc1-c1ccc(Cl)cc1 | ? | 8.9% | -0.8% | nt | -13.6%
Cc1csc(=Nc2ccc(S(=O)(=O)N3CCOCC3)cc2)n1Cc1ccco1 | ? | 1.0% | 23.1µM* | 8.3% | 23.1µM*
CCC(C)Nc1nc(OC)nc(N(C)C#N)n1 (stereo not given) | 11.5%[10 µM] | -4.1% | -29.6% | 7.0% | ?
CN(C(=O)c1oc(=O)c2ccccc2c1-c1ccccc1)c1cccc(Cl)c1 | nt | nt | 18.4µM* | 3.5% | 23.1µM*
CCOC(=O)N1C2CCC(C2)N1C(=O)OCC | nt | nt | -4.3% | nt | -17.1%
COc1ccccc1-c1oc2ccccc2c(=O)c1OC | -19.5% | -2.0% | 6.68µM* | -9.4%[56.1 µM] | ?
Cn1nc(-c2ccccc2F)c2cc(C(=O)NCCc3ccc(Cl)cc3)sc21 | nt | nt | ? | -2.3% | 16.4µM*
COc1cc(OC)c(C#N)c(S(=O)Cc2ccccc2)c1 (stereo not given) | -9.4% | 5.0% | -0.3% | 0.0% | -6.5%
CCN1C(=O)C(O)(CC(=O)c2cccc(-n3cccc3)c2)c2ccccc21 (stereo not given) | ? | 11.2% | ? | 4.8% | 16.4µM*
COc1cccc(NC(=O)c2sc3nc(C)c(C(=O)Nc4ccc(Cl)cc4)c(-c4ccc(Br)cc4)c3c2N)c1 | nt | nt | ? | 2.9% | 7.31µM*
Cc1ccc2c(c1)c(=O)c1ccccc1n2CCCC(=O)Nc1ccc(C)c(C)c1 | nt | nt | 23.1µM* | -9.3%[12.3 µM] | 23.1µM*
